Publication PMC6602471
Over roughly 1,300 sequences, “log fluorescence intensity” has its median near 8.9; the highest 2% begin near 13. For the sample, the highest values were picked, then their nearest neighbours and some sequences at random.

target: T1, ELK1 (Homo sapiens, UniProt P19419 1-428); experiment: custom PBM; custom protein-binding microarray; buffer, salt, pH and temperature not stated; high values mean tight binding; settings: dsDNA, one strand shown
T1 sequence: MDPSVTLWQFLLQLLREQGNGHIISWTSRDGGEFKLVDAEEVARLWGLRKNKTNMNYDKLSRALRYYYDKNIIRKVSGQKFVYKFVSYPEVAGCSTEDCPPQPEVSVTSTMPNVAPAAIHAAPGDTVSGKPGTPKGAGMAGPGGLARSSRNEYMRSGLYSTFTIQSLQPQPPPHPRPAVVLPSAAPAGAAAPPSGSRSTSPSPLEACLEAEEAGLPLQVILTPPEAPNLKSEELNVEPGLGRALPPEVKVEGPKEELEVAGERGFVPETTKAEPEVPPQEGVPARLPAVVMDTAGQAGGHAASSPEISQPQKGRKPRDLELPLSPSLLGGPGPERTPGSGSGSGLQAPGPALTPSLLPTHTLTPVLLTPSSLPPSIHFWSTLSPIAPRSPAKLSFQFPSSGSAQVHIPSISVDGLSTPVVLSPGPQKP

Sequence	binding signal
CGGAAGTGTCGTAAACGTCGGATATCCGGTTCTCCTGTCTTGATTCGCTTGACGCTGCTG	12.6 log fluorescence intensity
GTGCATAGGATCCCATCCAACACACGTGTTAAAATGGTCTTGATTCGCTTGACGCTGCTG	9 log fluorescence intensity
CGGAAGTGTCGTAAACGTCGGATATCCGGTTCTTCAGTCTTGATTCGCTTGACGCTGCTG	12.6 log fluorescence intensity
CGGAAGTGTCGTAAACGTCGGATATCCGGGTCTTCTGTCTTGATTCGCTTGACGCTGCTG	11.9 log fluorescence intensity
CAGCATAGGACTTCTTCCCTGAAACAATTGATAACCGTCTTGATTCGCTTGACGCTGCTG	8.97 log fluorescence intensity
TACTGACTTTTATATGCGAATGCACATGAATAGACCGTCTTGATTCGCTTGACGCTGCTG	8.97 log fluorescence intensity
GACTAATTTCTGCCCTTATTCGCACGTGCCATAACAGTCTTGATTCGCTTGACGCTGCTG	8.95 log fluorescence intensity
TCCGGCTACCAGCGCCACCCACTTCAGGCCTTGTAGGTCTTGATTCGCTTGACGCTGCTG	8.91 log fluorescence intensity
GGAAAAAGGCCCAGGGTAACACAGGAAGTGGGCTTAGTCTTGATTCGCTTGACGCTGCTG	9.55 log fluorescence intensity
GCTGCTGCGGTGCCTACCCCACCGGATGTGACCCCGGTCTTGATTCGCTTGACGCTGCTG	10.3 log fluorescence intensity
CGAAAGTGTCGTAAACGTCGGATATCCGGTTCTTCTGTCTTGATTCGCTTGACGCTGCTG	12.5 log fluorescence intensity
CACAATTTTTACAGTAATGTAGTACGCGTAACTCCTGTCTTGATTCGCTTGACGCTGCTG	9.01 log fluorescence intensity
GGAAAAAGGCCCAGGGTACCACCGGAAGTGGGCTTAGTCTTGATTCGCTTGACGCTGCTG	11.1 log fluorescence intensity
GATGAATTTCTGCCCTTATTCGCACGTGCCATAACAGTCTTGATTCGCTTGACGCTGCTG	8.9 log fluorescence intensity
GGAAAAAGGCCCAGGGTAACTCCGGAAGTGGGCTTAGTCTTGATTCGCTTGACGCTGCTG	10.4 log fluorescence intensity
TAAAGGGAAGACGGATGTGGTAGTTCCGGGTATTAAGTCTTGATTCGCTTGACGCTGCTG	12.6 log fluorescence intensity
CTGGGACTTGACCTAACTCTGCCACGTGGGTCGTTTGTCTTGATTCGCTTGACGCTGCTG	8.92 log fluorescence intensity
TAAAGGGAAGACGGTTGTGGTACTTCCGGGTATTAAGTCTTGATTCGCTTGACGCTGCTG	12 log fluorescence intensity
CGGAAGTGTCGTAAACGTCGGATATCCGGTTATTCTGTCTTGATTCGCTTGACGCTGCTG	12.5 log fluorescence intensity
TGTCGGGTAAGGGAATGTAGATCACGTGAATGAATAGTCTTGATTCGCTTGACGCTGCTG	8.98 log fluorescence intensity
TGTCGGGTAAGGGAATGTAGATCACGTGAATGAAGAGTCTTGATTCGCTTGACGCTGCTG	9.1 log fluorescence intensity

Sequence	binding signal
GTGTATAGGATCCCATCCAACACACCTGTTAAAATGGTCTTGATTCGCTTGACGCTGCTG	8.91 log fluorescence intensity
GCTGCTGCGGTGCATAGCCCACCGGATGTGACCCCGGTCTTGATTCGCTTGACGCTGCTG	10.4 log fluorescence intensity
GGAAAGAGGCCCAGGGTAACACCGGAAGTGGGCTTAGTCTTGATTCGCTTGACGCTGCTG	10.8 log fluorescence intensity
TAAAGGGAAGACGGTTGTGGTTGTTCCGGGTATTAAGTCTTGATTCGCTTGACGCTGCTG	10.5 log fluorescence intensity
CGCAAGTGTCGTAAACGTCGGATATCCGGTTCTTCTGTCTTGATTCGCTTGACGCTGCTG	12.6 log fluorescence intensity
GCTGCTGCGGTGCATACCCCACCGGATGTGCCCCCGGTCTTGATTCGCTTGACGCTGCTG	10.2 log fluorescence intensity
TCCAGCTACCAGCTCCACCCACTTCAGGCCTTGTAGGTCTTGATTCGCTTGACGCTGCTG	8.99 log fluorescence intensity
TGTCGGGTAAGGGAATGTAGATCACGTGAATGATAAGTCTTGATTCGCTTGACGCTGCTG	9.11 log fluorescence intensity
CGGAAGTGTCGTAAACGTGGGATATCCGGTTCTTCTGTCTTGATTCGCTTGACGCTGCTG	11.4 log fluorescence intensity
TGGAAGTGTCGTAAACGTCGGATATCCGGTTCTTCTGTCTTGATTCGCTTGACGCTGCTG	12.5 log fluorescence intensity
CCGAAGTGTCGTAAACGTCGGATATCCGGTTCTTCTGTCTTGATTCGCTTGACGCTGCTG	12.6 log fluorescence intensity
CGGAAGTGTTGTAAACGTCGGATATCCGGTTCTTCTGTCTTGATTCGCTTGACGCTGCTG	12 log fluorescence intensity
TAAAGGGAAGACGGTTGTGGTAGTTCCGCGTATTAAGTCTTGATTCGCTTGACGCTGCTG	9.44 log fluorescence intensity
TGTCGGGTAAGGGAATGTAGATCACGTGGATGAAAAGTCTTGATTCGCTTGACGCTGCTG	8.97 log fluorescence intensity
TGTCAGGTAAGGGAATGTAGATCACGTGAATGAAAAGTCTTGATTCGCTTGACGCTGCTG	8.9 log fluorescence intensity
TCCGGCTACCAGCTCCACCCACTTCAGGCCTTGTCGGTCTTGATTCGCTTGACGCTGCTG	9.01 log fluorescence intensity
GGAAAAAGGCCCAGGGCAACACCGGAAGTGGGCTTAGTCTTGATTCGCTTGACGCTGCTG	10.9 log fluorescence intensity
TCCGGCTACCAGTTCCACCCACTTCAGGCCTTGTAGGTCTTGATTCGCTTGACGCTGCTG	9.18 log fluorescence intensity
TACTGACTTATATATGCGAATGCACATGAATAGCCCGTCTTGATTCGCTTGACGCTGCTG	8.94 log fluorescence intensity
TAGAGGGAAGACGGTTGTGGTAGTTCCGGGTATTAAGTCTTGATTCGCTTGACGCTGCTG	11.2 log fluorescence intensity
CGGAAGTGTCGTAAACGTCGGATATCCGGTTCTTTTGTCTTGATTCGCTTGACGCTGCTG	12.5 log fluorescence intensity

Sequence	binding signal
CGGAAGTGTCGTAAACGTCGGATATCCGGTTGTTCTGTCTTGATTCGCTTGACGCTGCTG	12.5 log fluorescence intensity
CACAATTTTTACAGTAATGTAGCACGCGTAGCTCCTGTCTTGATTCGCTTGACGCTGCTG	9.06 log fluorescence intensity
GATTAATTTCTGCCATTATTCGCACGTGCCATAACAGTCTTGATTCGCTTGACGCTGCTG	8.92 log fluorescence intensity
CGGAAGTGTCGTAAAGGTCGGATATCCGGTTCTTCTGTCTTGATTCGCTTGACGCTGCTG	12.4 log fluorescence intensity
TAAAGGGAAGACGGTGGTGGTAGTTCCGGGTATTAAGTCTTGATTCGCTTGACGCTGCTG	11.1 log fluorescence intensity
TAAAGGGAAGACGGGTGTGGTAGTTCCGGGTATTAAGTCTTGATTCGCTTGACGCTGCTG	11.2 log fluorescence intensity
AGGAAGTGTCGTAAACGTCGGATATCCGGTTCTTCTGTCTTGATTCGCTTGACGCTGCTG	12.3 log fluorescence intensity
CTGGGACATGACCCAACTCTGCCACGTGGGTCGTTTGTCTTGATTCGCTTGACGCTGCTG	8.96 log fluorescence intensity
GGAAAAAGACCCAGGGTAACACCGGAAGTGGGCTTAGTCTTGATTCGCTTGACGCTGCTG	11 log fluorescence intensity
TACTTACTTATATATGCGAATGCACATGAATAGACCGTCTTGATTCGCTTGACGCTGCTG	9.06 log fluorescence intensity
CGGAAGTGTCGTAAACGTAGGATATCCGGTTCTTCTGTCTTGATTCGCTTGACGCTGCTG	11.8 log fluorescence intensity
CGGAAGTGTAGTAAACGTCGGATATCCGGTTCTTCTGTCTTGATTCGCTTGACGCTGCTG	12.1 log fluorescence intensity
GTGTCTAGGATCCCATCCAACACACGTGTTAAAATGGTCTTGATTCGCTTGACGCTGCTG	8.94 log fluorescence intensity
CACTATTTTTACAGTAATGTAGCACGCGTAACTCCTGTCTTGATTCGCTTGACGCTGCTG	8.94 log fluorescence intensity
CGGGAGTGTCGTAAACGTCGGATATCCGGTTCTTCTGTCTTGATTCGCTTGACGCTGCTG	12.1 log fluorescence intensity
TCCGGCTCCCAGCTCCACCCACTTCAGGCCTTGTAGGTCTTGATTCGCTTGACGCTGCTG	8.92 log fluorescence intensity
CTGGGACTTGACCCAACTCTGCCACGTGGGGCGTTTGTCTTGATTCGCTTGACGCTGCTG	8.94 log fluorescence intensity
TAAAGGGAAGACGGTTGTGGTAGTTCCGGGAATTAAGTCTTGATTCGCTTGACGCTGCTG	11.2 log fluorescence intensity
CGGAAGTGTCGTAAACCTCGGATATCCGGTTCTTCTGTCTTGATTCGCTTGACGCTGCTG	12.2 log fluorescence intensity
CGGAAGTGTCGTCAACGTCGGATATCCGGTTCTTCTGTCTTGATTCGCTTGACGCTGCTG	12.6 log fluorescence intensity
TGTCGGGTAAGGGAATGTAGATCACGTGAATGACAAGTCTTGATTCGCTTGACGCTGCTG	8.94 log fluorescence intensity

Sequence	binding signal
CGGAAGTGTCGTGAACGTCGGATATCCGGTTCTTCTGTCTTGATTCGCTTGACGCTGCTG	11.8 log fluorescence intensity
GCTGCTGCGGTGCATACCCCACCGGATGTGACTCCGGTCTTGATTCGCTTGACGCTGCTG	10.3 log fluorescence intensity
CGGAAGCGTCGTAAACGTCGGATATCCGGTTCTTCTGTCTTGATTCGCTTGACGCTGCTG	12.5 log fluorescence intensity
GCTGCTGGGGTGCATACCCCACCGGATGTGACCCCGGTCTTGATTCGCTTGACGCTGCTG	9.94 log fluorescence intensity
GCTGCTGCGGTGCATACCCCACAGGATGTGACCCCGGTCTTGATTCGCTTGACGCTGCTG	9.08 log fluorescence intensity
TAAAGGGAAGACGGTTGTGGTAGGTCCGGGTATTAAGTCTTGATTCGCTTGACGCTGCTG	8.98 log fluorescence intensity
CGGAAGTGTCGTAAACGTTGGATATCCGGTTCTTCTGTCTTGATTCGCTTGACGCTGCTG	11.4 log fluorescence intensity
GGAAAAAGGCCCAGGGAAACACCGGAAGTGGGCTTAGTCTTGATTCGCTTGACGCTGCTG	11.4 log fluorescence intensity
CGGAAGGGTCGTAAACGTCGGATATCCGGTTCTTCTGTCTTGATTCGCTTGACGCTGCTG	12.1 log fluorescence intensity
CTGCATAGGACTTCTTCCCTGAAGCAATTGATAACCGTCTTGATTCGCTTGACGCTGCTG	8.94 log fluorescence intensity
TACTGACTTATATATGCTAATGCACATGAATAGACCGTCTTGATTCGCTTGACGCTGCTG	8.92 log fluorescence intensity
TAAAGGGAACACGGTTGTGGTAGTTCCGGGTATTAAGTCTTGATTCGCTTGACGCTGCTG	11.2 log fluorescence intensity
GGAAAAAGGCCCAGGGTAACACCGGAAGCGGGCTTAGTCTTGATTCGCTTGACGCTGCTG	10.5 log fluorescence intensity
TGTCGGGTAAGGGAATGTACATCACGTGAATGAAAAGTCTTGATTCGCTTGACGCTGCTG	8.92 log fluorescence intensity
CGGAAGTGTCGTAAACGTCGGATATCCGGTTCGTCTGTCTTGATTCGCTTGACGCTGCTG	12.4 log fluorescence intensity
CACAATTTTTACAGTAATGTAGCACGCGTTACTCCTGTCTTGATTCGCTTGACGCTGCTG	9.11 log fluorescence intensity
TACTGACTAATATATGCGAATGCACATGAATAGACCGTCTTGATTCGCTTGACGCTGCTG	8.92 log fluorescence intensity
CGGAAGTGTCGTAAACGTCGGATATCCGGTTCTGCTGTCTTGATTCGCTTGACGCTGCTG	12.5 log fluorescence intensity
